PubChem BioAssay (EPA / NIEHS)
Calls of active or inactive are those of the source. The calls were made as follows: active = hit-call score of the fitted dose curve at least 0.9, where 1 is the maximum; inactive = score below 0.9.

What was measured:
Conditions in all cases: mRNA level, 48 h; actives raise or lower the signal
[1] = read-out: ABC Transporter (ABCB1), ABCB1 (gene 5243); experiment: LTEA_HepaRG_ABCB1: Life Technologies and Expression Analysis (LTEA) Assay for ABC Transporter (ABCB1) using HepaRG (AID 2283460)
Summary of the method: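 HepaRG cells exposed in duplicate for 48 h in serum-free induction medium to eight half-log concentrations up to 100 uM in 0.5% DMSO. ABCB1 mRNA quantified by qRT-PCR, normalised to ACTB, GAPDH and POLR2A; fitted bidirectionally versus DMSO.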

[2] = read-out: growth arrest and DNA damage 45 (GADD45B), GADD45B (gene 4616); experiment: LTEA_HepaRG_GADD45B: Life Technologies and Expression Analysis (LTEA) Assay for growth arrest and DNA damage 45 (GADD45B) using HepaRG (AID 2283461)
Summary of the method: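 qRT-PCR read-out (Fluidigm TaqMan, housekeeping-normalized) of mRNA change in human HepaRG cells after 48 h chemical exposure; 8-point curve, top 100 uM, half-log steps, 0.5% DMSO vehicle; gain or loss fitted relative to DMSO baseline.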

[3] = read-out: ABC Transporter (ABCC3), ABCC3 (gene 8714); experiment: LTEA_HepaRG_ABCC3: Life Technologies and Expression Analysis (LTEA) Assay for ABC Transporter (ABCC3) using HepaRG (AID 2283462)
Summary of the method: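 qRT-PCR read-out of ABCC3 transcript, normalized to three housekeeping genes (ACTB, GAPDH, POLR2A), after 48 h chemical exposure of human HepaRG cells. Eight half-log concentrations, highest 100 uM, in 0.5% DMSO; gain or loss fitted relative to DMSO baseline.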

[4] = read-out: ABC Transporter (ABCB11), ABCB11 (gene 8647); experiment: LTEA_HepaRG_ABCB11: Life Technologies and Expression Analysis (LTEA) Assay for ABC Transporter (ABCB11) using HepaRG (AID 2283463)
Summary of the method: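 Differentiated human HepaRG cells in serum-free induction medium, dosed in duplicate for 48 h. Eight-point half-log series from 100 uM in 0.5% DMSO; ABCB11 mRNA by qRT-PCR, normalized to ACTB, GAPDH, POLR2A, fitted bidirectionally versus DMSO.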

[5] = read-out: ABC Transporter (ABCC2), ABCC2 (gene 1244); experiment: LTEA_HepaRG_ABCC2: Life Technologies and Expression Analysis (LTEA) Assay for ABC Transporter (ABCC2) using HepaRG (AID 2283464)
Summary of the method: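 qRT-PCR (TaqMan, Fluidigm array) read-out of ABCC2 mRNA, normalized to three housekeeping genes. Differentiated HepaRG cells were treated 48 h in serum-free induction medium with 8-point half-log series from 100 uM in 0.5% DMSO; curves fitted bidirectionally relative to DMSO.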

[6] = read-out: Broad substrate specificity ATP-binding cassette transporter ABCG2 (Homo sapiens) (UniProt Q9UNQ0); experiment: LTEA_HepaRG_ABCG2: Life Technologies and Expression Analysis (LTEA) Assay for ABC Transporter (ABCG2) using HepaRG (AID 2283465)
Summary of the method: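 Differentiated HepaRG cells were exposed for 48 h in serum-free induction medium to 8 half-log concentrations, top 100 uM, in 0.5% DMSO. ABCG2 mRNA was measured by qRT-PCR, normalized to ACTB, GAPDH and POLR2A, with bidirectional fitting versus DMSO.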

[7] = read-out: ATP-citrate lyase (ACLY), ACLY (gene 47); experiment: LTEA_HepaRG_ACLY: Life Technologies and Expression Analysis (LTEA) Assay for ATP-citrate lyase (ACLY) using HepaRG (AID 2283466)
Summary of the method: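 Differentiated HepaRG cells exposed 48 h in serum-free induction medium to eight half-log concentrations up to 100 uM in 0.5% DMSO, duplicates. Transcript measured by Fluidigm TaqMan qRT-PCR, normalized to ACTB, GAPDH, POLR2A; bidirectional fit versus DMSO.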

[8] = read-out: Peroxisomal acyl-coenzyme A oxidase 1 (ACOX1) gene, ACOX1 (gene 51); experiment: LTEA_HepaRG_ACOX1: Life Technologies and Expression Analysis (LTEA) Assay for Peroxisomal acyl-coenzyme A oxidase 1 (ACOX1) gene using HepaRG (AID 2283467)
Summary of the method: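 HepaRG cells, plated 48 h then switched to serum-free induction medium, were exposed in duplicate for 48 h to 8-point half-log concentrations up to 100 uM in 0.5% DMSO. ACOX1 mRNA was measured by qRT-PCR, normalized to ACTB/GAPDH/POLR2A, and fitted bidirectionally versus DMSO.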

[9] = read-out: Bcl-2 (BAD) gene, BAD (gene 572); experiment: LTEA_HepaRG_BAD: Life Technologies and Expression Analysis (LTEA) Assay for Bcl-2 (BAD) gene using HepaRG (AID 2283469)
Summary of the method: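 Differentiated HepaRG cells were exposed in duplicate in 0.5% DMSO for 48 h to eight-point half-log concentrations up to 100 uM. BAD mRNA was measured by Fluidigm TaqMan qRT-PCR, normalized to ACTB, GAPDH and POLR2A, and fitted bidirectionally against DMSO.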

[10] = read-out: Bcl-2 (BAX) gene, BAX (gene 581); experiment: LTEA_HepaRG_BAX: Life Technologies and Expression Analysis (LTEA) Assay for Bcl-2 (BAX) gene using HepaRG (AID 2283470)
Summary of the method: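 HepaRG (human liver), 48 h exposure, duplicate wells. 8-pt curve, half-log from 100 uM, 0.5% DMSO. BAX transcript by TaqMan qRT-PCR; ACTB/GAPDH/POLR2A normalization; gain or loss vs DMSO baseline.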

[11] = read-out: adenosine kinase (ADK) gene, ADK (gene 132); experiment: LTEA_HepaRG_ADK: Life Technologies and Expression Analysis (LTEA) Assay for adenosine kinase (ADK) gene using HepaRG (AID 2283471)
Summary of the method: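 Read-out is ADK transcript level measured by qRT-PCR and normalised to three housekeeping genes. Cells are human HepaRG, dosed for 48 h at up to 100 uM in 0.5% DMSO. Gain or loss of signal is fitted against DMSO controls.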

[12] = read-out: BCL2L11 (gene 10018); experiment: LTEA_HepaRG_BCL2L11: Life Technologies and Expression Analysis (LTEA) Assay for Bcl-2 (BCL2L11) gene using HepaRG (AID 2283473)
Summary of the method: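 HepaRG, 48 h exposure, 8-pt half-log series from 100 uM in 0.5% DMSO, duplicates; qRT-PCR (Fluidigm TaqMan) for BCL2L11, housekeeping-normalized; bidirectional curve fit relative to DMSO baseline.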

[13] = read-out: Apolipoprotein A-V (APOA5) gene, APOA5 (gene 116519); experiment: LTEA_HepaRG_APOA5: Life Technologies and Expression Analysis (LTEA) Assay for Apolipoprotein A-V (APOA5) gene using HepaRG (AID 2283474)
Summary of the method: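 HepaRG, 48 h chemical exposure in serum-free induction medium, 8-pt half-log series (top 100 uM), 0.5% DMSO vehicle, duplicates. Readout: APOA5 mRNA by qRT-PCR, housekeeping-normalized; bidirectional fit vs DMSO baseline.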

[14] = read-out: Apoptosis regulator Bcl-2 (Homo sapiens) (UniProt P10415); experiment: LTEA_HepaRG_BCL2: Life Technologies and Expression Analysis (LTEA) Assay for Bcl-2 gene using HepaRG (AID 2283475)
Summary of the method: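 HepaRG, plated 48 h then switched to serum-free induction medium; dosed 48 h, 8 conc. (max 100 uM, half-log steps), duplicate, 0.5% DMSO. Lysis in RLT, RNA isolated, TaqMan qRT-PCR for BCL2; ACTB/GAPDH/POLR2A normalisation; bidirectional fit vs DMSO.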

[15] = read-out: Bcl-2 (BID) gene, BID (gene 637); experiment: LTEA_HepaRG_BID: Life Technologies and Expression Analysis (LTEA) Assay for Bcl-2 (BID) gene using HepaRG (AID 2283476)
Summary of the method: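 Transcript levels of BID, measured by qRT-PCR and normalized to three housekeeping genes, were fitted bidirectionally against DMSO controls. Cells were HepaRG, dosed 48 h at up to 100 uM.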

[16] = read-out: Caspase-3 (Homo sapiens) (UniProt P42574); experiment: LTEA_HepaRG_CASP3: Life Technologies and Expression Analysis (LTEA) Assay for cysteine-aspartic acid protease (CASP3) using HepaRG (AID 2283477)
Summary of the method: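 HepaRG, 48 h exposure, 8 conc. (top 100 uM, half-log steps, duplicate), 0.5% DMSO vehicle; qRT-PCR of CASP3 transcript, housekeeping-normalised (ACTB/GAPDH/POLR2A); bidirectional curve fit vs DMSO baseline.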

[17] = read-out: Cytochrome P450 (CYP24A1), CYP24A1 (gene 1591); experiment: LTEA_HepaRG_CYP24A1: Life Technologies and Expression Analysis (LTEA) Assay for Cytochrome P450 (CYP24A1) using HepaRG (AID 2283478)
Summary of the method: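 qRT-PCR read-out: CYP24A1 transcript levels normalized to three housekeeping genes, bidirectional curve fits against 0.5% DMSO baseline. Human HepaRG cells treated 48 h with chemicals at eight concentrations from 100 uM in half-log steps.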

[18] = read-out: Cytochrome P450 (CYP1A2), CYP1A2 (gene 1544); experiment: LTEA_HepaRG_CYP1A2: Life Technologies and Expression Analysis (LTEA) Assay for Cytochrome P450 (CYP1A2) using HepaRG (AID 2283479)
Summary of the method: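 HepaRG, 48 h exposure, top 100 uM, half-log 8-pt, 0.5% DMSO vehicle, duplicates. Readout: TaqMan qRT-PCR of CYP1A2 mRNA, housekeeping-normalized (ACTB/GAPDH/POLR2A). Gain/loss fit relative to DMSO baseline.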

[19] = read-out: Alkaline Phosphatase, Placental (ALPP) gene, ALPP (gene 250); experiment: LTEA_HepaRG_ALPP: Life Technologies and Expression Analysis (LTEA) Assay for Alkaline Phosphatase, Placental (ALPP) gene using HepaRG (AID 2283468)
Summary of the method: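 qRT-PCR readout of ALPP mRNA (Fluidigm TaqMan), normalized to ACTB/GAPDH/POLR2A, after 48 h chemical exposure of HepaRG cells; 8-point half-log series, top 100 uM, 0.5% DMSO vehicle. Bidirectional curve fit versus DMSO baseline.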

[20] = read-out: Alpha-fetoprotein (AFP) gene, AFP (gene 174); experiment: LTEA_HepaRG_AFP: Life Technologies and Expression Analysis (LTEA) Assay for Alpha-fetoprotein (AFP) gene using HepaRG (AID 2283472)
Summary of the method: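 HepaRG, single lot; 48 h post-plating -> serum-free induction medium; cpd 8-pt, 100 uM top, half-log, 0.5% DMSO, duplicate, 48 h. RNA -> qRT-PCR AFP, norm ACTB/GAPDH/POLR2A. Bidirectional fit vs DMSO.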

Measured: AC50

Caspase-3 (Homo sapiens), sequence (P42574 whole entry, looked up): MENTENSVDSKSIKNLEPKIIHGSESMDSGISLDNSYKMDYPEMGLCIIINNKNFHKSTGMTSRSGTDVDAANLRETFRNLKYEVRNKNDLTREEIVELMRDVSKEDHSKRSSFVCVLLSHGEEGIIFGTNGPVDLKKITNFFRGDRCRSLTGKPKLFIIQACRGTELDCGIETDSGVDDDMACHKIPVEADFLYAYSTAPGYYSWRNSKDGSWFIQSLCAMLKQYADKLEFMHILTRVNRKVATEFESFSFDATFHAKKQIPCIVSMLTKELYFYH
Broad substrate specificity ATP-binding cassette transporter ABCG2 (Homo sapiens), sequence (Q9UNQ0 whole entry, looked up): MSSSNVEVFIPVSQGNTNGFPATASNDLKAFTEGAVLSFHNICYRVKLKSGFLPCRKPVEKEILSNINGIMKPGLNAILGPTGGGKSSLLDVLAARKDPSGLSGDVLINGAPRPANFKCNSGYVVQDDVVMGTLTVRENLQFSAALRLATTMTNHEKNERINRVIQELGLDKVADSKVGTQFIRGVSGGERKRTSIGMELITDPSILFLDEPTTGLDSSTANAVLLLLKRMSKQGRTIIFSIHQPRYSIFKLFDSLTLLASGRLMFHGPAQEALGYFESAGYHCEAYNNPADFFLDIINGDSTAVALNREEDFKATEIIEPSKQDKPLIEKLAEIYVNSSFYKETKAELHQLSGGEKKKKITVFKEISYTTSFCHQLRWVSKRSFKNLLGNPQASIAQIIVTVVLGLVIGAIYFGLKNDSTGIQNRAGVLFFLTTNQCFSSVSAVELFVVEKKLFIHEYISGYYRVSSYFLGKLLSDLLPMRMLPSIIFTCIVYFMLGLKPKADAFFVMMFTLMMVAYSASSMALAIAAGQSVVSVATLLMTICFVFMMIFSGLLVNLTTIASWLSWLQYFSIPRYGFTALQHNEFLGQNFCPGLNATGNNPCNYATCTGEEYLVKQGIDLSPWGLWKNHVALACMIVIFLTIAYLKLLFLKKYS
Apoptosis regulator Bcl-2 (Homo sapiens), sequence (P10415 whole entry, looked up): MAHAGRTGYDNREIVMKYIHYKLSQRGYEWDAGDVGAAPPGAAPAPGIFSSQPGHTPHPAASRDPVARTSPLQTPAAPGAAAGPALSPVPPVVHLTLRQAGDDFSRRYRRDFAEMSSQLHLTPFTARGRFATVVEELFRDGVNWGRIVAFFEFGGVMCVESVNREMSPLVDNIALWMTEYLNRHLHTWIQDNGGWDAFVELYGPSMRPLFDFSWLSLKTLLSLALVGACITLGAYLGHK

CCCCCCCCCCCCCN1CC(C)OC(C)C1 (stereo not given)
active: [18] 50 µM
inactive: [1] | [2] | [3] | [4] | [5] | [6] | [7] | [8] | [9] | [10] | [11] | [12] | [13] | [14] | [15] | [16] | [17]

CCN(CC)N=O
inactive: [1] | [2] | [3] | [4] | [6] | [7] | [8] | [19] | [9] | [10] | [11] | [20] | [12] | [13] | [14] | [15] | [16] | [18]

Cc1cccc(N)c1N
inactive: [1] | [3] | [5] | [6] | [7] | [9] | [10] | [14] | [15] | [16] | [17]
active: [2] 64 µM | [4] 62.6 µM | [8] 50 µM | [20] 81.5 µM | [12] 9.92 µM | [13] 37.6 µM | [18] 8.42 µM

OCCOCCO
inactive: [1] | [2] | [3] | [4] | [6] | [7] | [8] | [19] | [9] | [10] | [20] | [12] | [13] | [14] | [15] | [16] | [17]

CCCSC(=O)N(CCC)CCC
inactive: [1] | [2] | [3] | [4] | [5] | [6] | [7] | [8] | [9] | [10] | [11] | [12] | [13] | [14] | [15] | [16] | [17]

[O-][Cl+]O
inactive: [1] | [2] | [3] | [4] | [6] | [7] | [8] | [19] | [9] | [10] | [11] | [20] | [12] | [13] | [14] | [15] | [16] | [17] | [18]

Clc1ccc(C(c2ccc(Cl)cc2)C(Cl)(Cl)Cl)cc1
inactive: [2] | [3] | [4] | [7] | [8] | [19] | [9] | [10] | [12] | [15] | [16] | [17] | [18]
active: [1] 50 µM | [6] 0.788 µM | [20] 50 µM | [13] 50 µM | [14] 50 µM
